# Values without a mark were called inactive. No rule for the calls is given here.
# Target: Pantothenate synthetase (Mycobacterium tuberculosis (strain ATCC 25618 / H37Rv)) (UniProt P9WIL5)
# Assay: Recombinant Mtb pantothenate synthetase (PanC) inhibitors, coupled enzyme, confirmatory (AID 375);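 also: 0% = full reaction with vehicle and 100% = no enzyme background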
# Settings: coupled enzyme assay; at 10 µM, stronger effect = higher value
# Chain of Pantothenate synthetase (Mycobacterium tuberculosis (strain ATCC 25618 / H37Rv)) (P9WIL5 whole entry, looked up): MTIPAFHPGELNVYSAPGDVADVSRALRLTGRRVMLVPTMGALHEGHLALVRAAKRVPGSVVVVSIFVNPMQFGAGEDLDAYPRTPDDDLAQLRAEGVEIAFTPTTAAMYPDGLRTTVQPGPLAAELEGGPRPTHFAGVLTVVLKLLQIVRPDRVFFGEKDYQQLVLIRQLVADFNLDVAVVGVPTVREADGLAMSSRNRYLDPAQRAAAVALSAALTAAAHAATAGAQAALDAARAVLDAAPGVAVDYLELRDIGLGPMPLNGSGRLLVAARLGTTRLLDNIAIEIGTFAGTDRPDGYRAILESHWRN
row,SMILES,inhibition [%]
1,O=C(Nc1ccc(S(=O)(=O)N2CCc3ccccc32)cc1)c1ccc2c(c1)OCO2,0
2,Cc1ccc(S(=O)(=O)Cn2nnnc2CN(Cc2ccco2)Cc2cccs2)cc1,0
3,O=P(O)(CN1CCCCCC1)CN1CCCCCC1,0
4,CCCCN(CC)CCCNC(=O)CS(=O)(=O)Cc1nc(-c2cccc(OC)c2)oc1C,0
5,CC(C)Cn1c(CN(Cc2ccccc2)Cc2ccccc2)nc2c1c(=O)n(C)c(=O)n2C,5
6,CS(=O)(=O)N1CCN(c2ccccc2NC(=O)c2ccc(-c3ccc(Cl)cc3Cl)o2)CC1,7
7,CS(=O)(=O)Nc1ccccc1C(=O)O,0
8,CCC(=O)N1CCc2cc(Br)cc(S(=O)(=O)N3CCCCCC3)c21,0
9,COC(=O)c1cc(Br)ccc1-c1ccc(/C=N/n2nnnc2N)o1,7
10,Nc1ccc2cn[nH]c2c1,0
11,O=C(NCCC1=CCCCC1)C1CC(=O)N(C2CCCCCC2)C1 (stereo not drawn),2
12,CC(C)(C)n1nnnc1CN1CCN(C2CCCC2)CC1,3
13,O=c1c2ccccc2nnn1CSc1nc2cc(Cl)ccc2c(=O)n1Cc1ccco1,7
14,O=C1C2ON(c3ccccc3)C(c3cccnc3)C2C(=O)N1c1ccccc1 (stereo not drawn),4
15,Cc1cnc(C(=O)Nc2ccc(N3CCN(C(=O)OC(C)(C)C)CC3)cc2)cn1,0
16,Cc1nc(C)c(C(=O)C2=C(O)C(=O)N(CCN3CCOCC3)C2c2ccco2)s1 (stereo not drawn),9
17,Cn1c(=O)c2nc(Cl)n(Cc3ccc(Cl)cc3Cl)c2n(C)c1=O,6
18,O=c1[nH]c2sc3c(c2c2nncn12)CCCC3,0
19,CCOc1ccc(C2CC(c3ccccc3C)n3nc(N)nc3N2)cc1 (stereo not drawn),0
20,CC(Sc1nnc(-c2cc3ccccc3o2)n1-c1ccccc1)C(=O)O (stereo not drawn),12
21,Clc1cccc(Cl)c1COc1ccncc1,0
22,COc1ccc2oc(=O)c(C(=O)N3CCN(c4ccccc4F)CC3)cc2c1,0
23,COC(=O)c1cc(=O)n(Cc2ccc3c(c2)OCO3)c(=Nc2ccccc2)s1,7

# Reference: PubChem BioAssay
